A number with no mark means an inactive call. Records with an inconclusive call do not appear. The source made the active and inactive calls. Calls follow the shape of the dose curve; as a rule, active = well fitted curve in the direction sought with a large enough effect in the repeat runs; inconclusive = weak or mixed curves; inactive = no such curve, though single readings can be large; an effect the other way counts as inactive or inconclusive.

This is an account of results in PubChem BioAssay (Tox21).

Test [1] is described as follows: A CellTox Green Cytotoxicity Assay to monitor cytotoxicity in HepG2 cells - 0 hour (AID 1224882). Also: nearly all actives have a fitted effect of over 35% in size. Also: potency is read from the fitted curve at half-maximal effect. The method, boiled down: (§1)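 Cytotoxicity was tracked as dead-cell DNA fluorescence in HepG2 cells treated with test compounds at 37 C; each time-point value comes from one kinetic series spanning 0, 8, 16, 24, 32 and 40 h.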
Test [2] can be described thus: A CellTox Green Cytotoxicity Assay to monitor cytotoxicity in HepG2 cells - 32 hour (AID 1224883). Also: nearly all actives have a fitted effect of over 50% in size. Also: potency is read from the fitted curve at half-maximal effect. The method, boiled down:
as §1

Test [3] in a line: A CellTox Green Cytotoxicity Assay to monitor cytotoxicity in HEK293 cells - 8 hour (AID 1224884). Also: nearly all actives have a fitted effect of over 35% in size. Also: potency is read from the fitted curve at half-maximal effect. The method, boiled down:
(§2)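 Real-time, in one plate: 600 HEK293 cells/well with dead-cell DNA dye, pinned compound after 5 h, 37 C incubation over 40 h; viable cells give no appreciable fluorescence.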

Test [4] can be described thus: qHTS RealTime-Glo MT Cell Viability Assay in HepG2 cells - 16 hour (AID 1224885). Also: nearly all actives have a fitted effect of over 50% in size. Also: potency is read from the fitted curve at half-maximal effect. Summed up:
(§3)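 HepG2 cells (600/well) were dispensed with RealTime-Glo reagents, incubated 5 h at 37 °C, then treated with compounds in DMSO for up to 40 h. Nonlytic NanoLuc luminescence reflecting viable cells was read at each stated time point.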

The nature of test [5]: qHTS RealTime-Glo MT Cell Viability Assay in HEK293 cells - 24 hour (AID 1224886). Also: nearly all actives have a fitted effect of over 50% in size. Also: potency is read from the fitted curve at half-maximal effect. As to activity change, negative = cytotoxicity: top concentration of the series differs between compounds. Summed up: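 HEK293 cells seeded with NanoLuc/prosubstrate reagent, rested 5 h at 37 C, then dosed and kept at 37 C up to 40 h. Nonlytic real-time luminescence from viable cells read at 0, 8, 16, 24, 32 and 40 h.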
(In qHTS, concentration-response curves come from the screen itself.)

The nature of test [6]: qHTS RealTime-Glo MT Cell Viability Assay in HEK293 cells - 8 hour (AID 1224887). Also: nearly all actives have a fitted effect of over 50% in size. Also: potency is read from the fitted curve at half-maximal effect. As to activity change, negative = cytotoxicity: top concentration of the series differs between compounds. Summed up: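 Kinetic, non-lysing viability readout. Seed HEK293 (600/well) with reagent, incubate 5 h at 37 C/5% CO2, pin 23 nL compound in DMSO, incubate at 37 C, read luminescence at 0, 8, 16, 24, 32, 40 h.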
A short description of test [7]: A CellTox Green Cytotoxicity Assay to monitor cytotoxicity in HEK293 cells - 16 hour (AID 1224888). Also: nearly all actives have a fitted effect of over 35% in size. Also: potency is read from the fitted curve at half-maximal effect. Summed up:
as §2

Test [8] is described as follows: qHTS RealTime-Glo MT Cell Viability Assay in HepG2 cells - 0 hour (AID 1224889). Also: nearly all actives have a fitted effect of over 50% in size. The method, boiled down:
as §3

The nature of test [9]: A CellTox Green Cytotoxicity Assay to monitor cytotoxicity in HepG2 cells - 8 hour (AID 1224890). Also: nearly all actives have a fitted effect of over 45% in size. Also: potency is read from the fitted curve at half-maximal effect. The method, boiled down:
as §1

Test [10] in a line: A CellTox Green Cytotoxicity Assay to monitor cytotoxicity in HEK293 cells - 32 hour (AID 1224881). Also: nearly all actives have a fitted effect of over 40% in size. Also: potency is read from the fitted curve at half-maximal effect. Summed up:
as §2
% is scaled to controls: 0 for no effect and ±100 for the full control effect.

For `C=CCCCCCCCCCCCCCCCC`, in test [1], the cytotoxicity was -13.6% [at 6.97 µM]. Besides, the figures for the cytotoxicity increase in test [2], in [3] and in [9] were -20.4% [at 6.97 µM], -6.36% [at 6.97 µM] and -16.6% [at 6.97 µM], respectively. For the same molecule, the activity change, negative = cytotoxic in test [4] is -8.12% [at 6.97 µM]. For the same molecule, the activity change, negative = cytotoxicity in test [5] was -6.06% [at 6.97 µM]; in [6] it was -0.881% [at 6.97 µM]; in test [8], -21.4% [at 6.97 µM]. Besides, the activity change in test [7] was -0.39% [at 6.97 µM, active compounds read high].
Take `NCC1CCCC(CN)C1` (stereo unspecified): the Potency entry in test [1], in [2], in test [3], in test [4], in [5] and in test [6] was “inactive” each time. The Potency result in test [7], in test [8] and in test [9] was “inactive” throughout.
On to `ON(Cc1ccccc1)Cc1ccccc1`, for which the Potency entry in [1], in [2], in test [3], in test [4], in [5] and in [6] was “inactive” each time. Moreover, the Potency result in [7], in test [8] and in test [9] was “inactive” throughout.
In the case of `CC(=O)[C@H]1CC[C@H]2[C@@H]3C=CC4=CC(=O)CC[C@@]4(C)[C@@H]3CC[C@]12C`, the Potency result in test [10], in [2], in test [3], in test [4], in test [6] and in [9] was “inactive” in each case.
In the case of `CC1CC(O)CC(C)(C)C1` (stereo unspecified), the Potency result in [1], in [2], in test [3], in test [4], in test [5] and in [6] was “inactive” in each case. The Potency entry in [7], in test [8] and in test [9] was “inactive” throughout.
As to `O=C(O)Cc1ccc(-c2ccccc2)cc1`, the Potency result in test [1], in [2], in test [3], in test [4], in test [5] and in test [6] was “inactive” throughout. The Potency entry in test [7] and in test [9] was “inactive” throughout.
For the molecule `CCCCCCCC/C=C\CCCCCCCC(=O)OC(CO)CO`, the Potency entry in test [10], in [2], in test [3], in test [4], in test [5] and in test [7] was “inactive” in each case. Also, the Potency result in [8] and in test [9] was “inactive” throughout.
In the case of `CCCCC(CC)COC(=O)COc1ccc(Cl)cc1C` (stereo unspecified), the Potency entry in test [1], in test [2], in [3], in test [4], in [5] and in [6] was “inactive” throughout. The Potency entry in [7], in test [8] and in [9] was “inactive” each time.
As for `CCCCCCCCCCCCCCC[C@H](O)[C@@H](N)CO`, the Potency in [10] is 21.3 µM (active); in test [2] it was 26.8 µM (active); in test [3] it was 23.9 µM (active); in [5] it was 21.3 µM (active); in [6], 23.9 µM (active); in test [7], 21.3 µM (active). Moreover, the Potency in test [9] was 23.9 µM (active).
With `CO[C@H]1C=CO[C@@]2(C)Oc3c(C)c(O)c4c(O)c(c5c(c4c3C2=O)=NC2(CCN(CC(C)C)CC2)N=5)NC(=O)/C(C)=C\C=C/[C@H](C)[C@H](O)[C@@H](C)[C@@H](O)[C@@H](C)[C@H](OC(C)=O)[C@@H]1C`, the Potency result in test [10], in test [3], in test [7] and in test [8] was “inactive” each time. Further, the Potency in test [2] is 47.9 µM (active); in test [5], 38.1 µM (active).
Take `C[Si](NC1CCCCC1)(NC1CCCCC1)NC1CCCCC1`: the Potency entry in [1], in [2], in test [3], in [4], in test [5] and in test [6] was “inactive” in each case. Besides, in test [8], the Potency entry was “inactive”.
For the molecule `Cc1oncc1C(=O)Nc1ccc(C(F)(F)F)cc1`, the Potency entry in [1], in test [2], in test [3], in test [4], in [5] and in [6] was “inactive” in each case. The Potency entry in test [7], in [8] and in [9] was “inactive” in each case.
Consider `O=[N+]([O-])c1cccc(S(=O)(=O)NCCNS(=O)(=O)c2cccc([N+](=O)[O-])c2)c1`, for which the Potency result in test [1], in [2], in [3], in [4], in [5] and in [6] was “inactive” each time. Besides, the Potency entry in test [7], in [8] and in test [9] was “inactive” each time.
For `O=C(CCCCCCCCC#CI)Oc1ccccc1`, the Potency entry in test [10], in test [2], in test [3], in [5], in test [6] and in test [8] was “inactive” throughout. Moreover, in [9], the Potency result was “inactive”. The Potency in test [4] was 15.1 µM (active).
`Cc1ccc(/C=N/n2c(-c3ccccc3)csc2=S)cc1`: the Potency result in test [10], in test [2], in [3], in test [4], in [5] and in test [6] was “inactive” each time. Further, the Potency entry in test [8] and in test [9] was “inactive” in each case.
With `CC(C)CCCCCCOC(=O)CCCCC(=O)OCCCCCCC(C)C`, the Potency result in test [1], in test [2], in test [3], in test [4], in [5] and in test [6] was “inactive” in each case. Also, the Potency result in test [7], in test [8] and in test [9] was “inactive” in each case.
With `c1cnc2c(n1)CCCC2`, the Potency in test [1] is 24.5 µM (active); in test [2], 43.6 µM (active); in [3] it was 43.6 µM (active); in [7], 43.6 µM (active); in [9], 38.9 µM (active). Besides, the Potency result in test [4], in test [5] and in test [6] was “inactive” each time.
`CC(C)C(OC(=O)c1ccccc1)C(C)(C)COC(=O)c1ccccc1` (stereo unspecified): the Potency result in test [10], in test [2], in test [4], in [6], in [8] and in [9] was “inactive” throughout.
As for `c1ccc(COCc2ccccc2)cc1`, the Potency result in [1], in test [2], in test [3], in test [4], in test [5] and in test [6] was “inactive” in each case. In addition, the Potency result in [7] and in [8] was “inactive” throughout.
Consider `Cc1ccnc2ccccc12`, for which the Potency entry in [1], in [2], in test [3], in [4], in [5] and in test [6] was “inactive” in each case. Also, the Potency result in test [7], in [8] and in [9] was “inactive” throughout.
